From PubChem BioAssay AID651871 (Sanford-Burnham Center for Chemical Genomics, 2012)
Where “and” joins values, the source holds several entries; their conditions need not be identical. Equal entries are not always repeated.

These compounds were tested on H9c2 (assay: protection of cardiomyocytes from stress damage, SAR follow-up, cell-based, panel, H9c2 and HL-1, ATP luminescence, set 2 (AID 651871;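 note: cells exposed to stressor for 2 h before ATP readout; reference of the scale not given here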)). Settings: H9c2/HL-1 cardiomyocytes, H2O2 oxidative stress; with H2O2, run 4, at 79 µM (top of the series).

| SMILES | activity (protection/inhibition) |
| --- | --- |
| COc1cc(-c2cc(C(=O)Nc3cccc(C(=O)NCc4ccccc4)c3)c3ccccc3n2)cc(OC)c1OC | 87.2% |
| CCOC(=O)c1cccc(NC(=O)CNC(=O)c2cc(-c3cc(OC)c(OC)c(OC)c3)nc3ccccc23)c1 | 115% |
| COc1ccc2c(c1OC)C(=O)N1c3ccccc3C(=O)N(Cc3cccc(Cl)c3Cl)C21 (centres undefined) | 52.4% and 40.9% |
| COc1ccc2nc(-c3cc(OC)c(OC)c(OC)c3)cc(C(=O)NCC(=O)Nc3ccc(C(C)=O)cc3)c2c1 | 86.1% and 56.6% |
